This is a sample that favours compounds with a hit; in the whole collection about 6.8% have one here.
DPM-DC inhibit – inhibitors of Streptococcus pneumoniae diphosphomevalonate decarboxylase; purified DPM-DC, PK/LDH coupled NADH fluorescence; calls only at 10 µM; 0.49% of 65,000 active; AID 556;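 active = the 320 compounds with the highest percent inhibition in the single-dose primary screen, excluding strongly autofluorescent ones, cut at about 32% in these data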;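 note: kinetic rate of NADH fluorescence loss reporting ADP formed by the decarboxylase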
PMK inhibit – S. pneumoniae PMK inhibition | purified PMK, PK/LDH-coupled NADH absorbance 340 nm | inhibition, % at 10 µM | 0.49% of 65,000 active | AID 539;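 active = top-ranked compounds by inhibition in the single 10 µM screen, taking a fixed number of the strongest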;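 note: 0% = full reaction with DMSO carrier and 100% = background rate without enzyme reaction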
NADH coupling – inhibition of NAD/NADH coupling enzymes, library profiling | coupled PK/LDH NADH assays, four targets | IC50, µM (titrated, usually from 10 µM), without a hit: at the top dose inhibition | 0.02% of 65,000 active;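 active = single-dose screening hits from any of four coupled enzyme assays that gave an IC50 when retested across doses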;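 note: the DPM-DC format reads NADH fluorescence rather than 340 nm absorbance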
MK inhibit – inhibitors of Streptococcus pneumoniae mevalonate kinase | inhibition, % at 10 µM | purified MK, PK/LDH-coupled NADH absorbance 340 nm | 0.48% of 65,000 active;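 active = ranked among the strongest by inhibition in the single 10 µM screen, a fixed top-ranked set picked for dose follow-up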
Abs 340nm – compounds absorbing at 340 nm | compound absorbance at 340 nm, fold over control | fold change at 10 µM | 65,000 tested, under 10 active;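 active = at 10 µM dose, initial 340 nm absorbance at least 2 fold that of control wells; inactive = change under 2 fold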;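 note: initial absorbance extrapolated from kinetic A340 decline of NADH oxidation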
Fluor 339 460 – intrinsic fluorescence of library compounds, ex339/em460 – biochemical, MLSMR library, data from DPM-DC assay, artefact control, profiling panel | compound autofluorescence, ex339/em460 nm, NADH buffer; stronger effect = higher value; 1 = no-compound wells, NADH background | fluorescence fold increase at 10 µM | 5.5% of 65,000 active;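 active = at 10 µM, mean starting fluorescence two-fold or more over control wells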;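 note: signal is the first read of a kinetic run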
Active calls of the source: *; i = inactive; · = no result given; + = active, no number.

SMILES	DPM-DC inhibit	PMK inhibit	NADH coupling	MK inhibit	Abs 340nm	Fluor 339 460
CCCCn1c(=O)c(C(=O)Nc2nc3ccccc3[nH]2)c(O)c2ccccc21	i	9	10%	14	1.1	1.7
CCCCn1c(NC(=O)c2ccco2)c(C(=O)OCC)c2nc3ccccc3nc21	·	10	7%	4	1.1	3.8*
CC(C)OC(=O)c1c(N)n(CC2CCCO2)c2nc3ccccc3nc12 (stereo unspecified)	·	15	5%	9	1	3*
O=C1c2ccccc2C2(c3ccc(Cl)cc3)NCCN12 (stereo unspecified)	i	15	7%	6	1	1.1
CCn1nc(-c2cccs2)nc2c(=O)n(C)c(=O)nc1-2	+	11	8.4µM*	63*	0.5	0.06
c1ccc2c(CN3CCCCCCC3)c[nH]c2c1	i	12	20%	48*	1.1	1.1
CCCCCCn1c(N)c(C(=O)NCCN2CCOCC2)c2nc3ccccc3nc21	·	4	8%	12	0.99	3.9*
CCCCn1c(N)c(C(=O)OCC2CCCO2)c2nc3ccccc3nc21 (stereo unspecified)	·	13	7%	0	1.1	3.9*
CN(C)P1(N(C)C)=NC(C(F)(F)F)=NC(C(F)(F)F)=N1	i	0	2%	6	1	1.1
CCCCCn1c(N)c(C(=O)NCCN2CCOCC2)c2nc3ccccc3nc21	·	7	6%	4	1.1	2.1*
Cc1cc(OCc2nn[nH]n2)c2c3c(c(=O)oc2c1)CCC3	·	13	9%	5	1.1	3.9*
CCCn1nc2ccccc2c1P(=O)(N1CCOCC1)N1CCOCC1	i	14	5%	2	0.98	1.1
CN(C)C=C1C(=O)N(C2CCCCC2)C(=O)N(C2CCCCC2)C1=O	i	7	4%	4	1	1.1
c1ccc2c(CN3CCN(C4CCCCC4)CC3)c[nH]c2c1	i	0	3%	9	1	1.2
COc1ccccc1N1CCN(Cc2ccccc2F)CC1	i	0	17%	51*	1.1	1
CCOC(=O)c1c(N)n(Cc2ccco2)c2nc3ccccc3nc12	·	8	8%	8	1.1	2.2*
CN1C(=O)N(C)C(=O)C2(Cc3c(nc4ccccn4c3=O)N3CCc4ccccc4C32)C1=O (stereo unspecified)	i	9	3%	0	1.1	1.6
Cc1cccnc1-n1c(CN2C(=O)c3ccccc3C2=O)nc2ccccc2c1=O	i	0	1%	2	1	1.1
CCC(=NCCCN(C)C)c1c(O)n(-c2ccc(OC)cc2)c(=O)[nH]c1=O	i	14	11%	11	1	1.1
CCOc1ccc(-c2cc(C(=O)N3CCC4(CC3)OCCO4)c3ccccc3n2)cc1	·	9	5%	0	1.1	5.2*
Cn1cc(C(=O)N2CCC3(CC2)OCCO3)c2c3ccccc3n(C)c2c1=O	i	9	11%	1	1.1	3.4*
Cn1c2ccccc2c2c(C(=O)N3CCC4(CC3)OCCO4)cn(C3CCCCC3)c(=O)c21	·	19	10%	1	1.1	2.1*
CC(C)CCOC(=O)c1c(N)n(CC2CCCO2)c2nc3ccccc3nc12 (stereo unspecified)	·	10	9%	8	1.1	3.9*
Cc1cc(OCC(=O)NC2CCS(=O)(=O)C2)c2c3c(c(=O)oc2c1)CCC3 (stereo unspecified)	·	0	2%	3	1.1	2.2*
Nc1c(C(=O)OC2CCCCC2)c2nc3ccccc3nc2n1CC1CCCO1 (stereo unspecified)	·	10	10%	9	1.1	3.6*
COc1ccccc1N1CCN(Cc2ccccc2Cl)CC1	i	0	16%	49*	1.1	1.1
CC(C)CCn1c(N)c(C(=O)OCC2CCCO2)c2nc3ccccc3nc21 (stereo unspecified)	·	1	2%	2	1.1	4*
CC(C)Cn1cc(C(=O)N2CCC3(CC2)OCCO3)c2c3ccccc3n(C)c2c1=O	·	14	11%	8	1	4.3*
COCC(C)OC(=O)c1c(N)n(Cc2ccco2)c2nc3ccccc3nc12 (stereo unspecified)	·	9	5%	1	1.1	2.3*

Assay outcomes (PubChem BioAssay)
